“And” between values parts separate entries of the source, which are not always exact repeats. Equal values may be shown once. Inconclusive results are not listed. The source made the active and inactive calls. Unless noted, the call rests on the fitted dose curve.
How the values were obtained:
[1] = Nuclear factor erythroid 2-related factor 2/antioxidant responsive element (Nrf2/ARE) small molecule agonists: qHTS cell viability counter screen in human keratinocytes (AID 1919968; active means well fitted curve in the direction sought with a large enough effect in the repeat runs; an effect the other way counts as inactive or inconclusive; further: nearly all actives have a fitted effect of over 55% in size; further: potency means the concentration at half of the fitted maximal effect)
Outline: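 CellTiter-Fluor fluorescence, read 1 h after reagent, gave viability in the same wells as the ARE-luciferase assay. KeratinoSens cells (1,500/well) had 23 h compound exposure at 37 C/5% CO2 following 5 h plating.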

[2] = Nuclear factor erythroid 2-related factor 2/antioxidant responsive element (Nrf2/ARE) small molecule agonists: luciferase reporter gene qHTS assay in human keratinocytes (AID 1919969); further: nearly all actives have a fitted effect of over 35% in size; further: potency means the concentration at half of the fitted maximal effect
[3] = target: Gonadotropin-releasing hormone receptor (Homo sapiens) (UniProt P30968); assay: Human gonadotropin-releasing hormone receptor (GnRHR) small molecule agonists, calcium flux assay in GnRHR-HEK293 cells (AID 1920063); further: nearly all actives have a fitted effect of over 35% in size
Sequence of Gonadotropin-releasing hormone receptor (Homo sapiens) (P30968 whole entry, looked up): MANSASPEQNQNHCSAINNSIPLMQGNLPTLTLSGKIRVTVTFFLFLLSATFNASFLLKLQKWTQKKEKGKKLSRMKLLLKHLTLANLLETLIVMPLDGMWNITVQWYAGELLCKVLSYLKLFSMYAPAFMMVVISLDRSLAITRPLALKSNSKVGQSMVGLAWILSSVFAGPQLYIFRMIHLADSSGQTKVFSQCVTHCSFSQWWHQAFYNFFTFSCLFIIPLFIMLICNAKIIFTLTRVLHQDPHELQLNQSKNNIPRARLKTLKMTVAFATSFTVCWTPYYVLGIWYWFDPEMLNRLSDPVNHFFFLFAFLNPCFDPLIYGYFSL
Outline: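 Agonist mode: compounds at 15 concentrations, in triplicate, went onto calcium dye-loaded GnRHR-HEK293 cells. Intracellular calcium was then followed as 480/540 nm fluorescence at 1 s intervals over 3 min.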

[4] = target: KiSS-1 receptor (Homo sapiens) (UniProt Q969F8); assay: Human kisspeptin (KISS1R) small molecule agonists, calcium flux assay in KISS1R-HEK293 cells (AID 1920064; active means well fitted curve in the direction sought with a large enough effect in the repeat runs; an effect the other way counts as inactive or inconclusive)
Sequence of KiSS-1 receptor (Homo sapiens) (Q969F8 whole entry, looked up): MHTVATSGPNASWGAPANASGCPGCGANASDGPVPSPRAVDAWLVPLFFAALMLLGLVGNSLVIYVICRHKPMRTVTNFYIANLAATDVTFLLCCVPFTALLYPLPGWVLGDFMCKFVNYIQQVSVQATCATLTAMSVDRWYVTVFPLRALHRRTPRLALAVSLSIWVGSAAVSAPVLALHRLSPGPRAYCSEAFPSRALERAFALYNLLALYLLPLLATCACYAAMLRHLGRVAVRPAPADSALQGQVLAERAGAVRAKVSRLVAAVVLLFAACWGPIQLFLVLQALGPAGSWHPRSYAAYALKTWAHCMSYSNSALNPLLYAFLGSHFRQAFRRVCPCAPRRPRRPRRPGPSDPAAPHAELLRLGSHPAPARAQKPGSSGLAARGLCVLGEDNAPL
Outline: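 Agonist mode: intracellular calcium rise tracked at 1 s intervals over 3 min (480/540 nm) immediately after compound addition to dye-loaded KISS1R-HEK293 stable cells. Each compound tested at 15 concentrations in triplicate.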

[5] = G protein-coupled receptor (GPCR) small molecule agonists, calcium flux assay: HEK293 wild type cell line counter screen (AID 1920065)
Outline: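 Calcium flux counter screen: compound added in agonist mode at 15 concentrations in triplicate to dye-loaded parental HEK293 cells. Fluorescence (480/540) read kinetically for 3 min; ATP served as positive control.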

[6] = p53 small molecule agonists, cell-based qHTS assay with human liver microsomes (AID 1963577);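 further: p53 response element beta-lactamase reporter cells with liver microsomes plus NADPH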
Outline: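 In this qHTS, p53 response-element beta-lactamase cells receive test compound together with a microsome/NADPH activating system (0.5 mg/mL final each) and are incubated 16 h at 37 C before LiveBLAzer fluorescence detection.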

[7] = p53 small molecule agonists, cell-based qHTS assay with rat liver microsomes (AID 1963578)
Outline: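 Agonist mode in p53RE-bla reporter cells, with compounds co-incubated 16 h at 37 C alongside 0.5 mg/mL rat liver microsomes and 0.5 mg/mL NADPH (final), followed by a 2 h LiveBLAzer detection step.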

[8] = p53 small molecule agonists, cell-based qHTS assay with human liver microsomes: qHTS cell viability counter screen (AID 1963579); further: nearly all actives have a fitted effect of over 45% in size
Outline: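 Metabolically activated exposure: compounds, human liver microsomes and NADPH (0.5 mg/mL final apiece) were added to p53RE-bla cells seeded 5 h earlier, left 16 h at 37 C, and then assessed for viability by CellTiter-Glo luminescence.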

[9] = p53 small molecule agonists, cell-based qHTS assay with rat liver microsomes: qHTS cell viability counter screen (AID 1963580); further: nearly all actives have a fitted effect of over 45% in size
Outline: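 After the beta-lactamase ratio was read, CellTiter-Glo was added to the same wells and luminescence measured at 30 min; cells had been treated 16 h at 37 C with compounds, rat liver microsomes and NADPH (0.5 mg/mL final each).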

[10] = p53 small molecule agonists, cell-based qHTS assay (AID 1963582; active means well fitted activation curve with a large enough effect in the signal ratio in the repeat runs, not every such curve was filed as active; the % refers to the signal ratio)
Outline: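 Read-out is beta-lactamase FRET fluorescence after 2 h at room temperature with LiveBLAzer B/G substrate. p53 response element-bla cells were treated 16 h at 37 C with compounds in DMSO, added 5 h after seeding.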

[11] = target: 5-hydroxytryptamine receptor 2A (Homo sapiens) (UniProt P28223); assay: 5-hydroxytryptamine receptor 2A (HTR2A) small molecule antagonists, cell-based qHTS assay (AID 1963586); further: nearly all actives have a fitted effect of over 45% in size
Sequence of 5-hydroxytryptamine receptor 2A (Homo sapiens) (P28223 whole entry, looked up): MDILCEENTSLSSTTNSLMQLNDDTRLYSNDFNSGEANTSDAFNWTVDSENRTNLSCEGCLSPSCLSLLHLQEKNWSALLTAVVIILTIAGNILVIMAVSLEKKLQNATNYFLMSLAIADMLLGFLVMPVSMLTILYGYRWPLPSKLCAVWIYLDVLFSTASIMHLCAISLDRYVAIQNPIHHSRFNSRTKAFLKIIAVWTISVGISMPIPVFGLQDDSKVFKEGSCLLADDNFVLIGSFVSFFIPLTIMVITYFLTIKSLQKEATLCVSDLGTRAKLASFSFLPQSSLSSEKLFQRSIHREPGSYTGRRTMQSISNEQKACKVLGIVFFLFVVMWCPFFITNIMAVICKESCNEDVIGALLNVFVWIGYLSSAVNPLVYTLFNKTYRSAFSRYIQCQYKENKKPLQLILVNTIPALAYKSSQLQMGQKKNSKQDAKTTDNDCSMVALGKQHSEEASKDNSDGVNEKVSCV
Outline: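 CHO cells stably expressing human HTR2A were plated for 18 h at 37 C, then loaded with calcium dye for 1 h. Compounds were preincubated 5 min at room temperature before DOI (4 nM solution) was added. Kinetic fluorescence was read for 3 min.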

[12] = target: 5-hydroxytryptamine receptor 2A (Homo sapiens) (UniProt P28223); assay: 5-hydroxytryptamine receptor 2A (HTR2A) small molecule agonists, cell-based qHTS assay (AID 1963587); further: nearly all actives have a fitted effect of over 30% in size
Outline: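 CHO cells stably expressing human HTR2A, plated 18 h, loaded with calcium dye 1 h at 37 C. Agonist mode: compounds added and intracellular calcium fluorescence recorded kinetically for 2 min at 1 sec intervals.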

[13] = target: Muscarinic acetylcholine receptor M1 (Homo sapiens) (UniProt P11229); assay: Cholinergic receptor muscarinic 1 (CHRM1) small molecule antagonists, cell-based qHTS assay (AID 1963588); further: nearly all actives have a fitted effect of over 40% in size
Sequence of Muscarinic acetylcholine receptor M1 (Homo sapiens) (P11229 whole entry, looked up): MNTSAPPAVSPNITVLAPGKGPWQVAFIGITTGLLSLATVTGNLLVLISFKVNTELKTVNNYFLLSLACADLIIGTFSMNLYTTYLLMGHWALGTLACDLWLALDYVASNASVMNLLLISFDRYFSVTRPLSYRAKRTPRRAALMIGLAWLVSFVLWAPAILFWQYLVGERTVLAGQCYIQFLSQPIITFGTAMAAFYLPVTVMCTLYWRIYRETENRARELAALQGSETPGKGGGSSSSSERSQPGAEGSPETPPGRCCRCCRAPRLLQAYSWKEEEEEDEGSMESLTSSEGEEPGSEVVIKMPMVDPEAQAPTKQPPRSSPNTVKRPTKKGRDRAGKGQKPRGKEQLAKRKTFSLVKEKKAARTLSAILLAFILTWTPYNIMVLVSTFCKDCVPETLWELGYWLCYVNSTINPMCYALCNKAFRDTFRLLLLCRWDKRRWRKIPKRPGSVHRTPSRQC
Outline: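 Compounds were tested at 15 concentrations in three independent runs. Dye-loaded CHRM1-CHO cells were exposed 5 min at room temperature before stimulation by acetylcholine added at 50nM. Intracellular calcium was read kinetically on FDSS for 3 min.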

[14] = target: Muscarinic acetylcholine receptor M1 (Homo sapiens) (UniProt P11229); assay: Cholinergic receptor muscarinic 1 (CHRM1) small molecule agonists, cell-based qHTS assay (AID 1963589); further: nearly all actives have a fitted effect of over 35% in size
Outline: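 Agonist-mode calcium-flux screen: compounds at 15 concentrations, three independent runs, were pin-transferred onto dye-loaded human CHRM1-CHO cells. Fluorescence was then recorded kinetically every second over minutes.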

[15] = cAMP Responsive Elements (CRE) small molecule agonists, cell-based qHTS assay (AID 1963590)
Outline: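 Agonist mode: compound added to CRE-bla HEK 293T cells (2,000/well, 18 h after plating) for 3 h at 37 C/5% CO2. Reporter activity detected via FRET beta-lactamase substrate, 2 h room-temperature loading.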

[16] = cAMP Responsive Elements (CRE) small molecule antagonists, cell-based qHTS assay (AID 1963591; active means well fitted inhibition curve with a large enough effect in the signal ratio in the repeat runs, not every such curve was filed as active; the % refers to the signal ratio)
Outline: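 Antagonist mode: compounds are added alongside the adenylyl cyclase activator NKH477 (0.25 uM final) to CRE-bla HEK293T cells for 3 h. LiveBLAzer FRET substrate, 2 h at room temperature, reports bla expression.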

[17] = target: Beta-2 adrenergic receptor (Homo sapiens) (UniProt P07550); assay: Adrenergic beta2 receptor (ADRB2) small molecule antagonists, cell-based qHTS assay (AID 1963592); further: series mostly up to about 92 µM; nearly all actives have a fitted effect of over 50% in size
Sequence of Beta-2 adrenergic receptor (Homo sapiens) (P07550 whole entry, looked up): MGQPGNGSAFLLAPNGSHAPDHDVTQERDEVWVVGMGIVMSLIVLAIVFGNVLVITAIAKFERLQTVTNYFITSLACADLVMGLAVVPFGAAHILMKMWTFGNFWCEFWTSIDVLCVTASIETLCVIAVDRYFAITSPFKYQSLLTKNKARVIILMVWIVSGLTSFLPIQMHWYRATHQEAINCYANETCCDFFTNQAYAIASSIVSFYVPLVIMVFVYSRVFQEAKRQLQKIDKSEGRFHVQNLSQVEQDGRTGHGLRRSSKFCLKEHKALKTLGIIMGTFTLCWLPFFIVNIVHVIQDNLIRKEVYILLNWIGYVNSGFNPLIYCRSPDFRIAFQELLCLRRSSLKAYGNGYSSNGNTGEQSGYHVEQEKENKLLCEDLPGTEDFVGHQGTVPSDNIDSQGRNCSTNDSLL
Outline: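 Assay format: CHO-ADRB2 cells, 18-20hr seeding at 37C/5% CO2, then compound plus 1nM isoproterenol agonist mix for 0.5hr RT. Homogeneous time-resolved fluorescence cAMP detection after 1hr, expressed as 665/615 nm ratio.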

[18] = target: D(2) dopamine receptor (Homo sapiens) (UniProt P14416); assay: Dopamine D2 receptor (DRD2) small molecule agonists, cell-based qHTS assay (AID 1963594); further: nearly all actives have a fitted effect of over 35% in size
Sequence of D(2) dopamine receptor (Homo sapiens) (P14416 whole entry, looked up): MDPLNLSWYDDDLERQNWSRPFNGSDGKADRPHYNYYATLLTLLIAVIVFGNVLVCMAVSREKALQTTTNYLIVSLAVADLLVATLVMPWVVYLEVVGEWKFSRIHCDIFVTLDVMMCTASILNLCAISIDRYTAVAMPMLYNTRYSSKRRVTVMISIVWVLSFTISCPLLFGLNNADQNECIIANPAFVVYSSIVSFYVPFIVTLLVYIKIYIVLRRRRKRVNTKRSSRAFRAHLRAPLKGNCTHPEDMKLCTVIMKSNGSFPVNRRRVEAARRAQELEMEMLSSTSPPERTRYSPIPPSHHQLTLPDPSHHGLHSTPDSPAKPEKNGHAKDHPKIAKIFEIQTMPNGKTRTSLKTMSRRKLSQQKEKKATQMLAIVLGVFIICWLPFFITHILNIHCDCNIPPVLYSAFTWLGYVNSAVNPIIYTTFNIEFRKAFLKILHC
Outline: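 HEK293 cells stably expressing human DRD2, pre-treated with PDE inhibitor Ro20-1724 (0.1 mM final) and compound 10 min at room temperature, then stimulated with NKH477 (200nM […]) for 30 min. cAMP read by HTRF (665/620 nm).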

[19] = target: D(2) dopamine receptor (Homo sapiens) (UniProt P14416); assay: Dopamine D2 receptor (DRD2) small molecule antagonists, cell-based qHTS assay (AID 1963595; active means well fitted inhibition curve with a large enough effect in the signal ratio in the repeat runs, with a control signal flat; the % refers to the signal ratio)
Outline: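 HEK293 cells stably expressing DRD2 were preincubated with 0.1 mM Ro20-1724, then with compound for 10 min at room temperature. Cells were stimulated with 200 nM NKH477 plus 12 nM quinpirole for 30 min, and cAMP was read by HTRF.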

[20] = p53 small molecule agonists, cell-based qHTS assay: qHTS cell viability counter screen (AID 1963581); further: nearly all actives have a fitted effect of over 45% in size
Outline: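 Counter screen read by CellTiter-Glo luminescence (ATP content, 30 min at room temperature), run in the same wells as the beta-lactamase reporter read. HCT-116 p53RE-bla cells saw compounds for 16 h at 37 C.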

Measured: Potency

Brc1ccc(Oc2cc(Br)c(Br)cc2Br)c(Br)c1
active: [2] 12.3 µM
not listed: [19] | [20]
inactive: all other assays above

CC(C)(c1ccc(OCC2CO2)cc1)c1ccc(OCC2CO2)cc1 (configuration not stated)
active: [1] 49.2 µM | [2] 27.7 µM and 27.3 µM
not listed: [10] | [14] | [16] | [20]
inactive: all other assays above

CCCN(CCC)c1c([N+](=O)[O-])cc(C(C)C)cc1[N+](=O)[O-]
active: [2] 9.48 µM and 15.4 µM
not listed: [14] | [20]
inactive: all other assays above

O=[N+]([O-])c1cc([As](=O)(O)O)ccc1O
not listed: [11] | [12] | [13] | [14] | [15] | [20]
inactive: all other assays above

O=C(O)c1nn(Cc2ccc(Cl)cc2Cl)c2ccccc12
not listed: [10] | [11] | [15] | [16] | [19]
inactive: all other assays above

CCCCCCCCCCCCBr
not listed: [20]
inactive: all other assays above

Nc1cc(Cl)cc(C(=O)O)c1Cl
not listed: [9]
inactive: all other assays above

C[C@]12CCC(=O)C=C1CC[C@@H]1[C@@H]2CC[C@]2(C)C(=O)CC[C@@H]12
not listed: [11] | [15] | [16] | [20]
inactive: all other assays above

CCOC(=O)C(c1c(O)c2ccccc2oc1=O)c1c(O)c2ccccc2oc1=O
not listed: [20]
inactive: all other assays above

BrC(Br)Br
not listed: [9]
inactive: all other assays above

CNC(=S)S
not listed: [9]
inactive: all other assays above

CNC(=O)Oc1c(C(C)(C)C)cc(C)cc1C(C)(C)C
active: [2] 61.1 µM
not listed: [18] | [20]
inactive: all other assays above

C=C(Cl)CCl
not listed: [11] | [20]
inactive: all other assays above

Cc1cccc(C#N)c1
not listed: [10] | [11] | [18]
inactive: all other assays above

O=C(CCl)CCl
active: [1] 50.3 µM and 54.5 µM | [2] 28.3 µM and 27.3 µM
not listed: [9] | [18] | [19]
inactive: all other assays above
